FBA Mtb inh – inhibits M. tuberculosis FBA enzyme; P9WQA3; inhibition, % at 1 µM; AID 588726; purified M. tuberculosis FBA, fluorescence read-out; 360,000 tested, 2.3% active; in the data active = inhibition above about 27%;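 also: 0% = vehicle and 100% = reference inhibitor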
Mtb BioA inh – blocks M. tuberculosis BioA enzyme activity; purified M. tuberculosis BioA enzyme, plate reader; inhibition, % at 9.99 µM; 360,000 tested, 0.096% active; in the data active = inhibition above about 40%
GDH-TPI inh – counter-screen for M. tuberculosis FBA inhibitors: GDH-TPI coupled enzymes; GDH-TPI coupled enzyme counterscreen, NADH absorbance; inhibition, % at 4.8 µM; 360,000 tested, 1.2% active; AID 588335; in the data active = inhibition above about 30%;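 also: 0% = DMSO wells and 100% = wells lacking the enzyme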
FadD28 binding – M. tuberculosis FadD28 bisubstrate binding inhibition | AID 588549 | inhibition, % at 12.5 µM | FadD28 bisubstrate probe binding, fluorescence polarization | 360,000 tested, 0.22% active; in the data active = inhibition above about 8.5%, passing the limit was not always enough
Rv3671c protease – Rv3671c (M. tuberculosis) protease inhibition; P9WHR9; 320,000 tested, 0.048% active; AID 2606; inhibition, % at 5.96 µM; in the data active = inhibition above about 38%;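 also: extracellular domain of Rv3671c used as enzyme; 0% = enzyme with DMSO and 100% = no enzyme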
Target sequence (P9WHR9 whole entry, looked up, the tested form may be a part): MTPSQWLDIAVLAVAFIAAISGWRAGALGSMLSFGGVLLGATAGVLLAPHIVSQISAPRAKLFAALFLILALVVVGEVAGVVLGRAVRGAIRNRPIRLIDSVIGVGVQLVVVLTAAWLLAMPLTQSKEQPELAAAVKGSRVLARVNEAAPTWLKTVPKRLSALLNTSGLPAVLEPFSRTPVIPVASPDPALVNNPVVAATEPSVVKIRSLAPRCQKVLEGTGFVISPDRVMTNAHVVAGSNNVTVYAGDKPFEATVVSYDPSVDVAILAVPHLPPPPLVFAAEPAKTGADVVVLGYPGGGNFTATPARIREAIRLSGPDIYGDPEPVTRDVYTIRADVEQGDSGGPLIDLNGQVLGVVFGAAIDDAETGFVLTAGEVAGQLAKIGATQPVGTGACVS
* hit, by the source's call. This is a sample that favours compounds with a hit; in the whole collection about 3% have one here.

Screening O=C(NC1CCCC1)c1cc2c(=O)n3ccccc3nc2s1 returned FBA Mtb inh 178*, Mtb BioA inh -1, GDH-TPI inh 19, FadD28 binding -4 and Rv3671c protease 0.
`COC(=O)C[C@H]1CC[C@@H](NC(=O)c2ccccc2)[C@H](CO)O1` gave Mtb BioA inh 5.
For O=C(O)c1ccc(-n2cccn2)nc1 the results were FBA Mtb inh 1, GDH-TPI inh 0, FadD28 binding -3 and Rv3671c protease -7.
`C[C@H](CO)N1C[C@H](C)[C@@H](CN(C)Cc2ccc(C(F)(F)F)cc2)Oc2ccc(NC(=O)CCCN(C)C)cc2C1=O` gave Mtb BioA inh -1.
Screening O=C(N/N=C/c1ccc([N+](=O)[O-])cc1)c1ccc(NS(=O)(=O)c2cccs2)cc1 returned FBA Mtb inh -5, Mtb BioA inh 1, GDH-TPI inh 41*, FadD28 binding 1 and Rv3671c protease -3.
COc1c(/C=N/Nc2ccc(C(=O)O)cc2)c(CCN(C)C(C)=O)cc2c1OCO2 was read as FBA Mtb inh -2, GDH-TPI inh 37*, FadD28 binding 0 and Rv3671c protease 8.
`COc1ccc(NC(=O)Nc2ccc3c(c2)C(=O)N([C@@H](C)CO)C[C@@H](C)[C@H](CN(C)C)OCCCC[C@H](C)O3)cc1` gave Mtb BioA inh 0.
`COC(=O)c1cc(-c2c(C)oc3cc(OC(C)C)ccc3c2=O)c(C)o1` gave FBA Mtb inh 0, Mtb BioA inh 8, GDH-TPI inh 10, FadD28 binding -1 and Rv3671c protease -1.
CCCCc1cc(=O)oc2cc(OCC(=O)NCc3ccccn3)ccc12 was read as FBA Mtb inh 14, Mtb BioA inh 2, GDH-TPI inh 6, FadD28 binding -2 and Rv3671c protease 4.
`CCC(=O)N(C)C[C@@H]1Oc2ncc(C#CC(C)(C)O)cc2C(=O)N([C@@H](C)CO)C[C@H]1C` gave Mtb BioA inh -1.
COC(=O)C1=CN(C)C=C(C(=O)OC)C1c1ccccc1Cl was read as FBA Mtb inh 199*, Mtb BioA inh 0, GDH-TPI inh 19, FadD28 binding 2 and Rv3671c protease 5.
Cc1cccn2cc(-c3c[nH]c4ccccc34)nc12 was read as FBA Mtb inh 195*, Mtb BioA inh 4, GDH-TPI inh 4, FadD28 binding -1 and Rv3671c protease 9.
For O=c1[nH]c(/C=C\c2cccc(Cl)c2)nc(O)c1[N+](=O)[O-] the results were FBA Mtb inh -3, Mtb BioA inh -1, GDH-TPI inh 51*, FadD28 binding 0 and Rv3671c protease -2.
`CCN(CC)CCCNC(=O)c1cc2c(-c3ccc(Cl)cc3)nn(C)c2s1` gave FBA Mtb inh 21, Mtb BioA inh 1, GDH-TPI inh 10, FadD28 binding -5 and Rv3671c protease -9.
C[C@@H]1CN([C@H](C)CO)C(=O)c2cc(-c3ccccc3F)cnc2O[C@H]1CN(C)Cc1cccc(F)c1 was read as Mtb BioA inh 2.
`O=C(O)CCCN1C(=O)/C(=C\C(Cl)=C\c2ccccc2)SC1=S` gave FBA Mtb inh -1, Mtb BioA inh 1, GDH-TPI inh 4 and FadD28 binding 9.3*.
Screening O=C(CCN1C(=O)S/C(=C\c2ccccc2)C1=O)NC1CCS(=O)(=O)C1 (stereo unspecified) returned FBA Mtb inh -3, Mtb BioA inh -1, GDH-TPI inh 36*, FadD28 binding -2 and Rv3671c protease 4.
For C[C@@H]1C(c2cccc(Cl)c2)=NN(c2ccc(Br)cc2)[C@H]1C(=O)N1CCOC1=O the results were FBA Mtb inh 56*, Mtb BioA inh 0, GDH-TPI inh 16 and FadD28 binding 3.
Screening COc1ccc(C(=O)/C=C/Nc2cc(C)on2)c(OC)c1 returned FBA Mtb inh 2, Mtb BioA inh 0, GDH-TPI inh 40*, FadD28 binding -2 and Rv3671c protease 9.
Cc1ccc2nc(-c3ccc(NC(=O)CSCC(=O)O)cc3)sc2c1 was read as FBA Mtb inh 199*, Mtb BioA inh 1, GDH-TPI inh 49*, FadD28 binding -6 and Rv3671c protease -6.
For COc1cc(/C=N/NC(=O)c2cccc(C(=O)N/N=C/c3ccc(O)c(OC)c3)n2)ccc1O the results were FBA Mtb inh 2, Mtb BioA inh 3, GDH-TPI inh 44* and FadD28 binding 5.
For COc1cccc(NC(=O)c2oc3ccccc3c2NC(=O)c2ccc3c(c2)OCO3)c1 the results were FBA Mtb inh 2, Mtb BioA inh -3, GDH-TPI inh 36*, FadD28 binding 1 and Rv3671c protease -140.
Screening N#Cc1c(N)n(-c2ccc(O)cc2)c2nc3ccccc3nc12 returned FBA Mtb inh 0, GDH-TPI inh 2, FadD28 binding -6 and Rv3671c protease 4.
Cc1c(C)c2c(OCC(=O)NCC3CCC(C(=O)O)CC3)cc3c(c2oc1=O)CCC(C)(C)O3 (stereo unspecified) was read as FBA Mtb inh 120*, Mtb BioA inh 0, GDH-TPI inh 8 and FadD28 binding -2.
O=C(O)c1ccccc1NCc1cccnc1 was read as FBA Mtb inh 5, Mtb BioA inh -1, GDH-TPI inh -2, FadD28 binding -6 and Rv3671c protease -2.
Screening Cc1ccc(C(O)c2ncc(-c3ccc4ccccc4c3)[nH]2)cc1 (stereo unspecified) returned FBA Mtb inh 25, Mtb BioA inh -2, GDH-TPI inh -6 and FadD28 binding -1.
For C/C(=N/NC(N)=S)c1cc2ccc(O)cc2oc1=O the results were FBA Mtb inh 129*, Mtb BioA inh -2, GDH-TPI inh -4, FadD28 binding -2 and Rv3671c protease -3.
`CCn1c(C(=O)OC)cc2c1ccn2-c1ccc(F)cc1` gave FBA Mtb inh -7, Mtb BioA inh 4, GDH-TPI inh 14, FadD28 binding -2 and Rv3671c protease -3.
COCCn1c(=NC(=O)c2cc3ccccc3oc2=O)sc2cc(S(N)(=O)=O)ccc21 was read as FBA Mtb inh 2, Mtb BioA inh 2, GDH-TPI inh 49*, FadD28 binding -2 and Rv3671c protease -3.
For COc1ccc(/C=N\NC(=O)/C(=C\Nc2nccc(C)n2)NC(=O)c2ccccc2)cc1 the results were FBA Mtb inh 0, Mtb BioA inh 2, GDH-TPI inh 63*, FadD28 binding -5 and Rv3671c protease 7.
Cn1c(=O)c2cc(NC(=O)NCc3ccccc3)ccc2n1Cc1ccc(Cl)cc1 was read as FBA Mtb inh 123*, Mtb BioA inh 2, GDH-TPI inh -7 and FadD28 binding -3.
For O=C(Nc1ccccc1)N1CC=C(c2ccccc2)CC1 the results were Rv3671c protease -6.
For O=C(Nc1ccc2c(c1)OCO2)N[C@H]1CC[C@H](CCNC(=O)C2CCOCC2)O[C@H]1CO the results were Mtb BioA inh -1.
CCCn1c(C)nc2c(c1=O)c1nc3ccccc3nc1n2CCC1=CCCCC1 was read as FBA Mtb inh 91*, Mtb BioA inh 1, GDH-TPI inh 17, FadD28 binding -3 and Rv3671c protease 4.
Screening CC(C)C#Cc1ccc2c(c1)O[C@H](CN(C)C(=O)c1ccncc1)[C@H](C)CN([C@@H](C)CO)S2(=O)=O returned Mtb BioA inh 1.
For C1=C(c2ccccc2)Nc2ncnn2C1c1ccccc1 (stereo unspecified) the results were FBA Mtb inh 14, Mtb BioA inh 1, GDH-TPI inh -3, FadD28 binding -3 and Rv3671c protease 4.
`C[C@@H]1CN([C@@H](C)CO)C(=O)c2cc(NS(=O)(=O)c3cn(C)cn3)ccc2O[C@@H](C)CCCCO[C@H]1CN(C)Cc1ccc(C(F)(F)F)cc1` gave Mtb BioA inh -1.

Assay outcomes from PubChem BioAssay.
